Laboratory results taken from PubChem BioAssay (Tox21).
Inconclusive results are not listed. A call without a number means that no potency is given here. Calls of active or inactive are those of the source. Calls come from the whole dose curve.

Test: p53 small molecule agonists, cell-based qHTS assay with human liver microsomes (AID 1963577);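 note: p53 response element beta-lactamase reporter cells with liver microsomes plus NADPH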
How it was run: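 p53RE-bla cells, 4,000/well, compound added after 5 h, with human liver microsomes 0.5 mg/mL and NADPH 0.5 mg/mL final; 16 h at 37 C, then LiveBLAzer 2 h RT, fluorescence.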

## CC(=O)NCCCS(=O)(=O)O
  Potency: inactive

## O=C(Nc1ccc(Cl)c(Cl)c1)c1cc(Cl)cc(Cl)c1O
  Potency: inactive

## C=CC(=O)OCC(C)OCC(C)OCC(C)OC(=O)C=C (configuration not stated)
  Potency: inactive

## CCN(CC)c1ccc2c(c1)Oc1cc(N(CC)CC)ccc1C21OC(=O)c2ccccc21
  Potency: inactive

## O=C(Nc1cccc(C(F)(F)F)c1)c1cc(Br)cc(Br)c1O
  Potency: inactive

## CCOCN(C(=O)CS(=O)(=O)O)c1c(C)cccc1CC
  Potency: inactive

## CCCC/C=C/C=C\C=O
  Potency: inactive

## CC=O
  Potency: inactive

## CNCC(O)c1ccc(O)c(O)c1 (configuration not stated)
  Potency: inactive

## Cc1ccc(O)c(C(=O)c2ccccc2)c1
  Potency: inactive

## Cc1cc(CCN2CCN(c3nsc4ccccc34)CC2)cc2c1NC(=O)CC2(C)C
  Potency: inactive

## COC(=O)Nc1nc2ccc(C(=O)C3CC3)cc2[nH]1
  Potency: inactive

## CCCCCCCCOC(=O)c1cc(O)c(O)c(O)c1
  Potency: inactive

## CC(C)c1ccc2c(c1)CC[C@H]1[C@](C)(CN)CCC[C@]21C
  Potency: inactive

## CCCOc1sc(C(=O)N2CCC(c3cc(CN)ccc3F)CC2)c(C)c1Br
  Potency: inactive

## O=C(Cl)c1ccc(F)c(Cl)c1
  Potency: inactive

## Nc1ccc(N)c2ccccc12
  Potency: inactive
